# Laboratory results published in PubChem BioAssay AID651949 (Broad Institute, 2012).
# Entries with a potency or affinity are not part of this list. The source made the active and inactive calls.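 Rule for the calls: active = compounds lowering cell ATP signal whose fitted half-maximal concentration is at most twice the top tested dose; inconclusive = flat curve with 30 to 70% signal loss, or poor fit; inactive = the rest.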
# Experiment: HEK293T cell cytotoxicity, dose response, cytotoxicity control, CellTiter-Glo luminescence, dry powder, set 6 (AID 651949)
# Settings: HEK293T viability, CellTiter-Glo ATP luminescence, 48 h; series mostly up to 26 µM
row,Structure (SMILES),outcome
1,c1ccc(CSc2nnc(-c3ccccc3)o2)cc1,inactive
2,Clc1ccc(-c2nnc(SCc3ccccc3)o2)cc1,inactive
